The structures appear in SMILES notation.

In the assay the test system is XIP peptide (Xip251-270). Briefly: small-molecule binders of XIP peptide, primary screen, biochemical, small-molecule microarray, fluorescence 635/667 nm, 0.5 µg/mL protein (AID 1183). The following applies: small-molecule microarray binding, fluorescence 635 nm; higher = more signal.
With `NCCCCCNC(=O)[C@@H]1C[C@@H]2C(=O)N[C@@H](Cc3ccccc3)C(=O)N2[C@@H]1c1ccc(O)cc1`, the composite z-score was determined as 0.549.

Turning to `CN(C)CCCCCCNC(=O)[C@@H]1C[C@@H]2C(=O)N[C@@H](Cc3ccccc3)C(=O)N2[C@@H]1c1ccc(O)cc1`, the composite z-score came out at 0.887.

As to `C=CC[C@]1(C(=O)NCc2ccccc2)N=C(c2ccc(OCCCO)cc2)O[C@H]1c1ccccc1N=[N+]=[N-]`, the composite z-score turned out to be 0.699.

Turning to `CC(C)N1C(=O)[C@@]2(Cc3ccccc31)c1ccccc1C(=O)N(Cc1ccccc1Cl)[C@H]2c1ccc(CO)cc1`, the composite z-score was 0.388.

With `C=CCNC(=O)[C@@H]1[C@H]2C(=O)O[C@H](c3ccccc3)[C@H](c3ccccc3)N2[C@H](c2ccccc2OCCO)[C@@]12C(=O)N(C(=O)OCCOC)c1ccccc12`, the composite z-score came out at 0.737.

Take `C=C(COC)/C(=C/C[C@H](OC(C)=O)c1ccc(CO)o1)c1cc(C(=O)OC)ccc1OC`: the composite z-score was -0.257.

Take `O=C1NC(=O)C2C1C=CC(C(O)c1cc(C(F)(F)F)cc(C(F)(F)F)c1)N2Nc1ccccn1` (stereo unspecified): the composite z-score came to 0.797.

Take `OCCCC1=CC(c2cccs2)N(Cc2cc3c(cc2Br)OCO3)CC1` (stereo unspecified): the composite z-score was 0.435.

Consider `C[C@H]1NC(=O)[C@@]23C(=O)N[C@@H](Cc4ccccc4)C2[C@H](C)[C@@]2(C)O[C@H]2C3/C=C/C/C=C\CNC(=O)[C@@H]2CCCN2C1=O` (stereo partly specified), for which the composite z-score is 0.667.

On to `COC(=O)[C@@]1(Cc2ccc(OC)cc2)[C@H]2c3cc(C(=O)N(C)C)n(Cc4ccc(S(C)(=O)=O)cc4)c3C[C@H]2CN1C(=O)c1ccccc1`, for which the composite z-score was 0.233.

Take `O=C1c2ccccc2[C@](Cc2ccccc2I)(C(=O)NCC(F)(F)F)[C@H](c2ccc(CO)cc2)N1Cc1ccccc1Cl`: the composite z-score stood at 0.776.

The record behind these values is PubChem BioAssay.
